Reference: PubChem BioAssay (NCI)
This is part of a sample that, as a whole, favours compounds with a hit. Of some 83,000 tested, about 20% had one in any assay.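 Percent growth is the endpoint: 0 to 100 indicates growth inhibition (40 means 60% inhibition), 0 means no net growth, and negative values indicate cell death.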 Activity calls are given as the source filed them. How the source made its calls: active means growth percent below 10; inactive means the rest.

What was measured:
Assay in all cases: NCI-60 one-dose screen, 48 h (100 = growth as untreated, 0 = no growth, -100 = all killed)
Details in all cases: 10 µM unless noted
[1] = tested on: HCT-15 colon
[2] = tested on: HT29 colon
[3] = tested on: SNB-75 CNS
[4] = tested on: SNB-19 CNS
[5] = tested on: U251 CNS
[6] = tested on: PC-3 prostate
[7] = tested on: SK-MEL-5 melanoma
[8] = tested on: UACC-62 melanoma
[9] = tested on: LOX IMVI melanoma
[10] = tested on: SK-MEL-28 melanoma

Measured: growth

C/C(=N\NC(=O)CC#N)c1cc2cc(Cl)ccc2o1
inactive: [1] 94.7% | [2] 97.2% | [3] 91% | [4] 77.9% | [5] 89.3% | [6] 92.4% | [7] 84.2% | [8] 91% | [9] 103% | [10] 110%

N#CC1=C(N)OC2=C(C(=O)CCC2)C1c1ccco1 (stereo not given)
inactive: [1] 104% | [2] 109% | [3] 95.7% | [4] 98.3% | [5] 99.3% | [6] 102% | [7] 101% | [8] 112% | [9] 96.4% | [10] 111%

COc1ccc(OC)c(NC(=O)c2cc(S(=O)(=O)N3CCc4ccccc43)ccc2OC)c1
inactive: [1] 107% | [2] 76.7% | [3] 85.1% | [4] 75.9% | [5] 92.1% | [6] 88.5% | [7] 67.6% | [8] 79.2% | [9] 94.7% | [10] 131%

COc1ccc(/C=C2\C(=O)N(C(=O)c3csc(NC(C)=O)n3)N=C2C)cc1
inactive: [1] 103% | [2] 98.9% | [3] 86.5% | [4] 102% | [5] 101% | [6] 98.9% | [7] 107% | [8] 108% | [9] 96% | [10] 110%

COc1cc(OC)c(C(=O)/C=C/c2ccc(C#N)cc2)c(OC)c1
inactive: [3] 14.1% | [4] 16.7% | [5] 12.6% | [6] 37.4% | [8] 26.5% | [10] 39.2%
active: [1] 9.66% | [2] 3.67% | [7] 8.04% | [9] 6.31%

CC(=O)Nc1nc(C(=O)N2N=C(C)/C(=C/c3cccs3)C2=O)cs1
inactive: [1] 93.1% | [2] 96.5% | [3] 92% | [4] 102% | [5] 99.4% | [6] 102% | [7] 109% | [8] 113% | [9] 98% | [10] 111%

O=C(c1ccccc1)C(Cl)C(Cl)c1ccccc1 (stereo not given)
inactive: [2] 20.4% | [3] 70.7% | [4] 92% | [5] 78% | [6] 83% | [7] 88.8% | [10] 67.3%
active: [1] -7.84% | [8] 0.557% | [9] -64.9%

c1ccc2c(c1)Oc1ccccc1C2C1c2ccccc2Oc2ccccc21
inactive: [1] 93.3% | [2] 82.8% | [3] 86.2% | [4] 97.1% | [5] 99.3% | [6] 85.7% | [7] 100% | [8] 86.7% | [9] 86.5% | [10] 110%

CCC1CCc2nc3sc(C(=O)Nc4ccccc4F)c(N)c3cc2C1 (stereo not given)
inactive: [1] 35.3% | [2] 39.5% | [3] 66.1% | [4] 76% | [5] 65.5% | [6] 67.3% | [7] 40.2% | [8] 47.9% | [9] 62.8% | [10] 59.9%

CCCCCC(=O)OCc1ccccc1
inactive: [1] 94.6% | [2] 106% | [3] 90.3% | [4] 105% | [5] 103% | [6] 104% | [7] 104% | [8] 103% | [9] 96.8% | [10] 113%

O=C(CCCn1c2c(sc3ccccc32)c(=O)n2nnc(-c3ccccc3)c12)NCCc1cnc[nH]1
active: [1] -62.8% | [2] -100% | [3] -55.1% | [5] -83.2% | [6] -84.5% | [7] -67.1% | [8] -68.6% | [9] -49.8% | [10] -92%
inactive: [4] 27.3%

O=C(C[N+](=O)[O-])c1ccc(Cl)cc1
inactive: [1] 103% | [2] 113% | [3] 94.9% | [4] 111% | [5] 107% | [6] 97.3% | [7] 104% | [8] 101% | [9] 96.4% | [10] 106%

CCC#CC[C@H]1C/C=C2/C(=O)C=C[C@@H]2C/C=C\CCCC(=O)O1
inactive: [3] 38.7% | [4] 37.3%
active: [1] -6.01% | [2] -15.8% | [5] -11.2% | [6] -19.7% | [7] -85.6% | [8] -17.6% | [9] -55.8% | [10] 1.63%

O=S(=O)(NCCCNc1cc(-c2cn(-c3ccccc3)nc2-c2cccc(O)c2)ccn1)c1ccc(Cl)cc1
active: [1] -5.43% | [2] -32.7% | [6] 1.79% | [7] -19.5% | [9] 3.96% | [10] -27.5%
inactive: [3] 20.3% | [4] 43.8% | [5] 13.8% | [8] 17.1%

CCOP(=O)(CCN1CCN(CCCCCOc2cc3c(cc2OC)C(=O)N2CCC[C@H]2C=N3)CC1)OCC
inactive: [1] 104% | [2] 80.4% | [3] 65.5% | [4] 91.5% | [5] 30.1% | [6] 76.2% | [7] 83.9% | [8] 94.6% | [9] 22% | [10] 120%

CSc1ccccc1C#C/C=C\C#Cc1ccccc1N1CCCC1=O
inactive: [1] 37.6% | [2] 24.1% | [3] 47% | [4] 88.5% | [5] 34.3% | [6] 46.2% | [7] 22.2% | [8] 34.4% | [9] 30.8% | [10] 50.1%

NC(CC(N)C(=O)O)C(=O)O (stereo not given)
inactive: [1] 88.4% | [2] 84.4% | [3] 88.4% | [4] 108% | [5] 93.8% | [6] 92.2% | [7] 85% | [8] 98% | [9] 99.4% | [10] 90.1%

O=S(=O)(c1ccccc1)n1ccc(-c2ccc3c(c2)CCO3)n1
inactive: [1] 92.8% | [2] 92.8% | [3] 76.2% | [4] 83.4% | [5] 73.6% | [6] 84.2% | [7] 70.2% | [8] 73.1% | [9] 85.2% | [10] 86.2%

CC(C)(C)OC(=O)N1C/C(=C\c2cccs2)C(=O)/C(=C/c2cccs2)C1
inactive: [1] 85.1% | [2] 86.4% | [3] 78.9% | [4] 94.5% | [5] 83.7% | [6] 74.7% | [7] 87.9% | [8] 66.7% | [9] 90.9% | [10] 106%

O=C(OCCCCOC(=O)n1cnc2ccccc21)n1cnc2ccccc21
inactive: [1] 103% | [2] 97% | [3] 96% | [4] 97.7% | [5] 99.5% | [6] 91.8% | [7] 101% | [8] 96.3% | [9] 92.9% | [10] 108%

Cc1sc2nc(CSc3nnc(-c4ccco4)o3)[nH]c(=O)c2c1C
inactive: [1] 90.7% | [2] 118% | [3] 108% | [4] 106% | [5] 88% | [6] 102% | [7] 97.5% | [8] 108% | [9] 99.2% | [10] 110%

c1ccn2nnnc2c1
inactive: [1] 99.8% | [2] 98.9% | [3] 106% | [4] 106% | [5] 92.7% | [6] 97.6% | [7] 103% | [8] 105% | [9] 91.9% | [10] 106%

O=C(c1c[nH]c2ccccc12)C(Sc1nc2ccccc2c(=O)[nH]1)c1ccccc1 (stereo not given)
inactive: [1] 104% | [2] 71.3% | [3] 90.6% | [4] 102% | [5] 101% | [6] 94.1% | [7] 99.8% | [8] 102% | [9] 95.3% | [10] 117%

COc1ccc2c(c1)C(=O)/C(=C/c1ccc(O)cc1)O2
inactive: [1] 52.1% | [2] 90.1% | [3] 67.5% | [4] 89.3% | [5] 92.9% | [6] 39.6% | [7] 87.8% | [8] 77.1% | [9] 45.5% | [10] 92.6%

CC(=O)OC[Si](C)(C)c1ccccc1
inactive: [1] 99.7% | [2] 105% | [3] 89.8% | [4] 102% | [5] 93.7% | [6] 95.8% | [7] 97.3% | [8] 102% | [9] 103% | [10] 98.2%

CC(Br)C(O)c1cc2c(cc1Br)OCO2 (stereo not given)
inactive: [1] 102% | [2] 114% | [3] 88% | [4] 112% | [5] 102% | [6] 98.6% | [7] 102% | [8] 98.9% | [9] 93.2% | [10] 108%

c1ccc2nc(-c3ccc4ccccc4n3)ccc2c1
inactive: [1] 104% | [2] 105% | [3] 85.6% | [4] 105% | [5] 95.8% | [6] 84.5% | [7] 88.9% | [8] 97% | [9] 92.2% | [10] 106%
